From the supplement of paper PMC11732987, “Enantioselective OTUD7B fragment discovery through chemoproteomics screening and high-throughput optimisation” (Communications Chemistry, 2025)

Legend:
Test in all cases: log2 ratio of Biotin-Ahx-Ub-VS probe labelling (fragment/DMSO); higher = less target engagement (more negative = stronger competition), active = hit call of the paper (q ≤ 0.05, log2 ratio ≤ -1)
Conditions in all cases: compound concentration: 200 uM; treatment time: 3 h
USP34 = USP34 (UniProt Q70CQ2)
Chain of USP34 (Q70CQ2 whole entry, the tested form may be a part): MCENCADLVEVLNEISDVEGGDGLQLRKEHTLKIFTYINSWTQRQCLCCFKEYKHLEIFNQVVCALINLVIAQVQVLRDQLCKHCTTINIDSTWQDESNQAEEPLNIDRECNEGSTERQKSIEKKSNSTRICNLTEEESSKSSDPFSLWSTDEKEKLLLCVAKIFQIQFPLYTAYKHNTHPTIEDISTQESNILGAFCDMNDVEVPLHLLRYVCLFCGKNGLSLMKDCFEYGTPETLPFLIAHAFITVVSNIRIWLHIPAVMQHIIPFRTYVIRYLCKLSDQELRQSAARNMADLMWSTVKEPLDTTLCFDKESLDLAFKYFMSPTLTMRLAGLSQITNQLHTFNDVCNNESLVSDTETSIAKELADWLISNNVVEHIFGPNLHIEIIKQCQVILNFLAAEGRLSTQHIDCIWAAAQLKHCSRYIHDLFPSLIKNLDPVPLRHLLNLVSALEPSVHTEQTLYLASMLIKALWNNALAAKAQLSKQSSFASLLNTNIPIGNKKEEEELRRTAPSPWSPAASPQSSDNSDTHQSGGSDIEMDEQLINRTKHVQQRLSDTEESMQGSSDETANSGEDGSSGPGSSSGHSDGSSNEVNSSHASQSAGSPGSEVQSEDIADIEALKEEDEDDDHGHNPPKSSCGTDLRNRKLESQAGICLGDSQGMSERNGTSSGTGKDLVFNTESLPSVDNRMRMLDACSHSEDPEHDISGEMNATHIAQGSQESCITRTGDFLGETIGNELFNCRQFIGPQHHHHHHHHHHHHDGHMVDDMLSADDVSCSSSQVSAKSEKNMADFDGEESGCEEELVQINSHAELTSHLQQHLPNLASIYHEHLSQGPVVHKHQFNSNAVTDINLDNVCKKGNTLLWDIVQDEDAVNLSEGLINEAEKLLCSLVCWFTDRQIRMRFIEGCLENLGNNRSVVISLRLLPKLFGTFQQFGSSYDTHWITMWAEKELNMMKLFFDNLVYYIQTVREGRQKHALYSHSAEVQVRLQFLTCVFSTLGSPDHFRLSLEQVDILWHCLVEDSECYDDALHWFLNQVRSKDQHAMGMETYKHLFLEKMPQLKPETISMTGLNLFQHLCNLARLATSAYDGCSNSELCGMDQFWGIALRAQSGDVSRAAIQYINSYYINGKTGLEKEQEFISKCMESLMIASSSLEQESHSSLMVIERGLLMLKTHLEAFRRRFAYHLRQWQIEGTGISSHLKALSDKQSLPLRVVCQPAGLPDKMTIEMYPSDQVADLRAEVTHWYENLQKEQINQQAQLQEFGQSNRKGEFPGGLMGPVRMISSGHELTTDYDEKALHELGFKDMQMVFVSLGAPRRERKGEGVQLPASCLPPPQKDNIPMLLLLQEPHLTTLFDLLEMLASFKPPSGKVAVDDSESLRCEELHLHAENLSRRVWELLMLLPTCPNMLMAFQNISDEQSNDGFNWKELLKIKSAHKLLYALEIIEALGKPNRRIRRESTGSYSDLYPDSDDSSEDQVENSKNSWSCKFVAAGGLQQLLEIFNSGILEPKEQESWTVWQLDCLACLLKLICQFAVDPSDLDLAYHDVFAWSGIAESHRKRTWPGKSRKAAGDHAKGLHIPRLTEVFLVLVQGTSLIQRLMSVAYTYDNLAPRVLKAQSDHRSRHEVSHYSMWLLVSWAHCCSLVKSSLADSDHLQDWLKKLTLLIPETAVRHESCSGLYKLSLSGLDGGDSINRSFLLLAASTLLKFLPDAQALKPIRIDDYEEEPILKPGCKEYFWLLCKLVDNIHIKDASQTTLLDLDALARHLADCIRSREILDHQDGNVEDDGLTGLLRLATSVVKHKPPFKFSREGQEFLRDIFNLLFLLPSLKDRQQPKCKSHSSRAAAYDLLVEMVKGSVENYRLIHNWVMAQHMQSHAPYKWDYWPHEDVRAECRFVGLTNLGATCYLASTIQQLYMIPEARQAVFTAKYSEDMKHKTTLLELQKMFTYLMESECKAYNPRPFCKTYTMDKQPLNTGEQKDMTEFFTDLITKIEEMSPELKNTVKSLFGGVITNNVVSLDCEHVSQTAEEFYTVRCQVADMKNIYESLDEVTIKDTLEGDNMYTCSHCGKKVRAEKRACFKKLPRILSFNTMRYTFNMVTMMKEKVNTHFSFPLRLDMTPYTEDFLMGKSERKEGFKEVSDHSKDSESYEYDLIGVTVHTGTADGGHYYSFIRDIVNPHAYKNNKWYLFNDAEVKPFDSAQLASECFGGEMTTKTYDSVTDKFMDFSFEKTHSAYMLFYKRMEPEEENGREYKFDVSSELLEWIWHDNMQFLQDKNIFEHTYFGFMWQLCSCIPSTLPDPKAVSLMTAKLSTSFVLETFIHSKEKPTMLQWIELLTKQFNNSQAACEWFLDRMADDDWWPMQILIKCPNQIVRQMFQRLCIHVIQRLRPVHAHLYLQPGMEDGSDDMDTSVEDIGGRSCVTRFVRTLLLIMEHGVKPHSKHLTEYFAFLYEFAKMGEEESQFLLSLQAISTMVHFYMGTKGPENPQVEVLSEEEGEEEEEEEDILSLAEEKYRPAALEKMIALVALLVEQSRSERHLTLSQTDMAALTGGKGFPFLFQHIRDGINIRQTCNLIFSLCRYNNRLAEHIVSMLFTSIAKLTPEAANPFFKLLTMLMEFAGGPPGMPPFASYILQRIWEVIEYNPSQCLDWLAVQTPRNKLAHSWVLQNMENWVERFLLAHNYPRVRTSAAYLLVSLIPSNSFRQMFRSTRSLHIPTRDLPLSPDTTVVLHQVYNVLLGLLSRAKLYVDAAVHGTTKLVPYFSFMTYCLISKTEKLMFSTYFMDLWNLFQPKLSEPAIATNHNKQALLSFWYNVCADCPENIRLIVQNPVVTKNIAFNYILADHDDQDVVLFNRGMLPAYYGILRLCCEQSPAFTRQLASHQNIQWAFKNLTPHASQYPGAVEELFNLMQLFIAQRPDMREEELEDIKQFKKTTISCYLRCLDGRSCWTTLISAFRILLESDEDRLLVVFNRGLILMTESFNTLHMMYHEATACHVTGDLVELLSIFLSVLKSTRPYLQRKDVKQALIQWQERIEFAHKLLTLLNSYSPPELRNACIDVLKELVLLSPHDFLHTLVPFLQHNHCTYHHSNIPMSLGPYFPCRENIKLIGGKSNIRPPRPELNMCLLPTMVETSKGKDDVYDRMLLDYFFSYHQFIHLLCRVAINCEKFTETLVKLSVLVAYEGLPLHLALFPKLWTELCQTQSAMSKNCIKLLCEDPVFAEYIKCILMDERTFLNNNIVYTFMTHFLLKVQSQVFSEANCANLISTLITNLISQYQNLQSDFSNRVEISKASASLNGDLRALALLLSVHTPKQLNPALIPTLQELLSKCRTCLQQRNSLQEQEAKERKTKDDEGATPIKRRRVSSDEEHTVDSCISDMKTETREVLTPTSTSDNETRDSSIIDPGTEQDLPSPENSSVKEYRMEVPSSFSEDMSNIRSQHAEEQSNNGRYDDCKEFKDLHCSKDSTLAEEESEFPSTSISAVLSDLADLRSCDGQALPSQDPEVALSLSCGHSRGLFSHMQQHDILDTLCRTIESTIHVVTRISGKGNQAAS
Method in brief: (§1)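 The table lists average log2 ratios of fragment over vehicle, from an unpaired t-test on global-median-normalised Spectronaut label-free quantities. Proteins with ≥2 unique peptides were used. Samples were HEK293T lysate (495 µg) treated in triplicate with fragment at 200 µM or vehicle for 3 h, then with Biotin-Ahx-Ub-VS (0.5 µM final) for 1 h, with labelled DUBs NeutrAvidin-enriched and run by diaPASEF LC-MS/MS.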

USP36 = biological target: T1, USP36 (UniProt Q9P275)
T1 sequence (whole entry): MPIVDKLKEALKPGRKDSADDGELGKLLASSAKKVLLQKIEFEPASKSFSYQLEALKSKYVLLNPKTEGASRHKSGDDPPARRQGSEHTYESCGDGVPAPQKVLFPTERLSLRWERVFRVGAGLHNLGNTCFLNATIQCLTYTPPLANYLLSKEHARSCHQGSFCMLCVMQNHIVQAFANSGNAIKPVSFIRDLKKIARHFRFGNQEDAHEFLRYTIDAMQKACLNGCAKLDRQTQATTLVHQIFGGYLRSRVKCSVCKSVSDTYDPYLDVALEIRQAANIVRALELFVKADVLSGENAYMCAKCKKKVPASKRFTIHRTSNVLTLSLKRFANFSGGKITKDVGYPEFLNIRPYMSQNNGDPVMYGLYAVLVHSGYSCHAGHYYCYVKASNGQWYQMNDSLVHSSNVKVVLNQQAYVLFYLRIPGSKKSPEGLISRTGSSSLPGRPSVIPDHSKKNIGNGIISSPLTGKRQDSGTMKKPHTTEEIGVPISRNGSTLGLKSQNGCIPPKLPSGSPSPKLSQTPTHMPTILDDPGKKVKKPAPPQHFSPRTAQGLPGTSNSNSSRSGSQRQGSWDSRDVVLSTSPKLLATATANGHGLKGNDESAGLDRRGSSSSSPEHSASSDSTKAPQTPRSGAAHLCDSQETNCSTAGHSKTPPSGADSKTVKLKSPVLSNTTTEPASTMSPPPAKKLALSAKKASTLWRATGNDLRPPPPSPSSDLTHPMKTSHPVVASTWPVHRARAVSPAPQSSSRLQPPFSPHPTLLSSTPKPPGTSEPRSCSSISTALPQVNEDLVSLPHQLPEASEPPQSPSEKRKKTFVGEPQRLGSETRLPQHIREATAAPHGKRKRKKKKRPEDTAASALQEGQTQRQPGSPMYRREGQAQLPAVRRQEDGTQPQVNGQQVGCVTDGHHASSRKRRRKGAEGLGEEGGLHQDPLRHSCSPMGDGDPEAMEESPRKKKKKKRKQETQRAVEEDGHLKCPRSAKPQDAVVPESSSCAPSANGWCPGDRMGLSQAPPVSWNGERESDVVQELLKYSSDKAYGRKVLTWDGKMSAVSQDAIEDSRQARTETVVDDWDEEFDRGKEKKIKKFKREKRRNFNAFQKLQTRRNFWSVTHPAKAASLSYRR
Method in brief: as §1

USP38 = biological target: T2, USP38 (UniProt Q8NB14)
T2 sequence (whole entry): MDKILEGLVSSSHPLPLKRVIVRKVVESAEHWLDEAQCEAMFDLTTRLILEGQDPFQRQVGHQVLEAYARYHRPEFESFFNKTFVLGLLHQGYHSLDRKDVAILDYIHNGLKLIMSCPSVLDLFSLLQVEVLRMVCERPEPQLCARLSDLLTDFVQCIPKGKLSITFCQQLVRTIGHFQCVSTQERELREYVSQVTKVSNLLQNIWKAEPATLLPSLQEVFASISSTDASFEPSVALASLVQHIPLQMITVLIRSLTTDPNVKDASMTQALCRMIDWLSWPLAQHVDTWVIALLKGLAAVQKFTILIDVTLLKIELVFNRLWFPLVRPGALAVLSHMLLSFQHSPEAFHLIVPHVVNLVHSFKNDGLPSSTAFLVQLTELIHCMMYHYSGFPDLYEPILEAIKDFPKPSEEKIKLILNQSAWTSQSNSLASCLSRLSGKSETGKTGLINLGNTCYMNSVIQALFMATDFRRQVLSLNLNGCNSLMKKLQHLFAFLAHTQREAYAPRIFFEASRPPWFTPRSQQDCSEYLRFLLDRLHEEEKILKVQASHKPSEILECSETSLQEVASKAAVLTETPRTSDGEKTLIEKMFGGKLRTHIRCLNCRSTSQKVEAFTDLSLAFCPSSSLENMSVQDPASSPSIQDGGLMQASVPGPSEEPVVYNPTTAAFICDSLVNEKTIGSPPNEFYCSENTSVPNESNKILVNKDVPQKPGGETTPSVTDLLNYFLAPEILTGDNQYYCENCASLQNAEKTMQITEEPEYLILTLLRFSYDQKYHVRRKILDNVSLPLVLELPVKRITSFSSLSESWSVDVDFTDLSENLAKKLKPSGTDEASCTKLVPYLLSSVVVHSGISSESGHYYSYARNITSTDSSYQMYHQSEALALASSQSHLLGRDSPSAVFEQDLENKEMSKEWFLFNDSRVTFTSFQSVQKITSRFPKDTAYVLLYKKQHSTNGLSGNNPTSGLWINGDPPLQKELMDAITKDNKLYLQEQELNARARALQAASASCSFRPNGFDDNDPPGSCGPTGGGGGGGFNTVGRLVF
Method in brief: as §1

USP39 = biological target: T3, USP39 (UniProt Q53GS9)
T3 sequence (whole entry): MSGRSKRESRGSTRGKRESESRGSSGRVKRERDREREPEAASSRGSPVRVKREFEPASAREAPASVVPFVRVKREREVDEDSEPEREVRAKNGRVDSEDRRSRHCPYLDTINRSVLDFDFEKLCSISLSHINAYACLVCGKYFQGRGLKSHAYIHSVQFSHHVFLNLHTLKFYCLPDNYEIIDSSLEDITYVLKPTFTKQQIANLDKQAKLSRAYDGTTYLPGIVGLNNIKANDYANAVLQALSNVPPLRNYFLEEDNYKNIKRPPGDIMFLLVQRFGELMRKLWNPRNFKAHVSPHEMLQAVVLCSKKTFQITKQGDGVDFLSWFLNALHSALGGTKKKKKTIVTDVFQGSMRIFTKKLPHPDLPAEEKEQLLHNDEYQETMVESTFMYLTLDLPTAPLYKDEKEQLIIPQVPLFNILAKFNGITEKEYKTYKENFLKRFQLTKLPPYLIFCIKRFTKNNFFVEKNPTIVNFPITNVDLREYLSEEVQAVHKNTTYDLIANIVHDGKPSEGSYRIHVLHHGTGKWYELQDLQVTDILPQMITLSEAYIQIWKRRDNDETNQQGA
Method in brief: as §1

USP4 = biological target: T4, USP4 (UniProt Q13107)
T4 sequence (whole entry): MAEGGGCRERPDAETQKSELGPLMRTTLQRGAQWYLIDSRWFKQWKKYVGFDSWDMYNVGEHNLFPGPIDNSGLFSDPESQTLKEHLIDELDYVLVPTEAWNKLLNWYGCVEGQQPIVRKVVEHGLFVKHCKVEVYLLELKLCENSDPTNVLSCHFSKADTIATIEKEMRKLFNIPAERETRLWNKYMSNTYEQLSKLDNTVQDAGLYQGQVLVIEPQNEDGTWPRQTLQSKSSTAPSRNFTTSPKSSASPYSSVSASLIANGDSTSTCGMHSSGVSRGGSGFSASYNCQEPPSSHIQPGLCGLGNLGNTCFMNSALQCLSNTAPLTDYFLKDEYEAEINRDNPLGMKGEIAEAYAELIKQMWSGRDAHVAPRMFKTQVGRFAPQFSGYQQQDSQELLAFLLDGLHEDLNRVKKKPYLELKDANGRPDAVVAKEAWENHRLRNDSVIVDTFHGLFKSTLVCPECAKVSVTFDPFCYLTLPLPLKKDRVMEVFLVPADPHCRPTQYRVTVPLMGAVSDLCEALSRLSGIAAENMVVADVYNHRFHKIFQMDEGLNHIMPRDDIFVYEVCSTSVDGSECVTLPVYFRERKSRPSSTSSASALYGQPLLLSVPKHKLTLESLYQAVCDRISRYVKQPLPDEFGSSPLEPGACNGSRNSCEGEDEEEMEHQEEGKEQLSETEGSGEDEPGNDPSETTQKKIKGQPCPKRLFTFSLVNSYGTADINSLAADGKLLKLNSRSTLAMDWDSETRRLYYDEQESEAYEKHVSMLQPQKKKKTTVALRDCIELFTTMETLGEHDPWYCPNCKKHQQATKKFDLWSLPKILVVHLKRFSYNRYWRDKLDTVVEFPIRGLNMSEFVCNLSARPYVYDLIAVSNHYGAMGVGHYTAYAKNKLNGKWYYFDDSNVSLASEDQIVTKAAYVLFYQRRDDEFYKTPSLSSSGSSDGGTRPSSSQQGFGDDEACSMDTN
Method in brief: as §1

Measured: log2 ratio of Biotin-Ahx-Ub-VS probe labelling

CC(NC(=O)CCl)c1cccc2ccccc12 (stereo not given)
inactive: USP34 -0.0995 | USP36 -0.062 | USP38 0.0489 | USP39 0.171 | USP4 -0.154
